This is part of a sample that, as a whole, favours compounds with a hit. Of some 83,000 tested, about 20% had one in any assay.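 Step 1: grow cells in 96-well plates. Step 2: add test compound at a single concentration. Step 3: incubate 48 h. Step 4: record percent growth.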 Values without a mark were called inactive. Calls of active or inactive are those of the source. The calls were made as follows: active = growth percent below 10; inactive = the rest.
Tested on: HL-60(TB) leukemia
Test: NCI-60 one-dose screen, 48 h (100 = growth as untreated, 0 = no growth, -100 = all killed)
Settings: 10 µM unless noted

Structure (SMILES) | growth
CCOC(=O)/C=C/c1c(C)[nH]c(=O)[nH]c1=O | 75.3%
O=c1c(-c2ccc3c(c2)OCO3)coc2c(CO)c(O)ccc12 | -46.9% (active)
COc1cc(CCNc2nc3cc(N)cc(N)c3nc2-c2ccccc2)cc(OC)c1 | -66.1% (active)
Clc1nc2ccc(Br)cc2cc1-c1nc2ccccc2[nH]1 | 87.6%
NC(=NCc1ccccc1)C(N=Nc1ccccc1)C(=O)NCc1ccccc1 (stereo unspecified) | 72%
COc1ccc(C(=O)/C=C/c2sc(Cl)nc2Cl)cc1 | 32.3%
O=C(N/N=C/c1ccncc1)c1ccc(C(F)(F)F)nc1Nc1cccc(C(F)(F)F)c1 | -16.7% (active)
COc1ccc2nc(-c3cc(-c4cc(OC)c(OC)c(OC)c4)n[nH]3)[nH]c2c1 | -38.7% (active)
N#Cc1c(N)nc(Nc2nc3ccccc3[nH]2)nc1-c1ccc(Cl)cc1 | 106%
CN(C)c1ccc(/C=C/C(=O)c2cccc(Nc3nc(Nc4ccccc4)nc(Nc4ccccc4)n3)c2)cc1 | 99.9%
Cc1cc(Nc2nc(N3CCNCC3)nc3ccccc23)n[nH]1 | 106%
O=S(=O)(NCCNc1nccc(-c2c(-c3cccc(O)c3)nc3occn23)n1)c1ccccc1 | 55.3%
CCSc1nc2scc(C)c2c(=O)[nH]1 | 99.8%
CCCCC(O)c1ccccc1 (stereo unspecified) | 99.2%
CCOC(CN=Cc1cc(C)c2[nH]c3ccccc3c2c1C)OCC | 76.6%
Cc1nnc(/N=C2\NC(=O)/C(=C/C=C/c3ccccc3)S2)s1 | 75.3%

Structure (SMILES) | growth
CC(c1cc(Cl)ccc1O)c1cc(Cl)ccc1O | 34.1%
CCCn1c2cc(OCc3cn(-c4ccc(Br)cc4)nn3)ccc2c2ccnc(C)c21 | -61.3% (active)
Cc1nc2c(c(N3CCCc4ccccc43)n1)CCC2 | -42.3% (active)
Cc1ccc(Cl)cc1N1CCN(C(=O)[C@@H]2C[C@@H]2c2ccc(F)cc2)CC1 | 69.9%
CC(=O)c1nc2ccccc2n1CCn1cc(CC(N)C(=O)O)c2ccccc21 (stereo unspecified) | 100%
O=C(CCc1nnc(-c2c(Cl)cccc2Cl)o1)c1nc2ccccc2[nH]1 | -33.8% (active)
C#CCOc1cccc(Nc2ncnc3cc(NC(=O)C=C)ccc23)c1 | -16.4% (active)
O=C(NCCc1ccccc1)Nc1ccc2cc3ccc(NC(=O)NCCc4ccccc4)cc3nc2c1 | -46.9% (active)
CCOC(=O)C1=C(c2ccccc2)N=C2SC=C(c3cccc([N+](=O)[O-])c3)N2C1c1ccc(O)cc1 (stereo unspecified) | 107%
O=C1CCCCN1CCCCC#Cc1ccccc1C#Cc1ccccn1 | 78.2%
O=C(N/N=C/c1ccncc1)c1ccccc1Nc1cccc(C(F)(F)F)c1 | 77.7%
CCCCN1C(=O)/C(=c2\sc3n(c2=O)NC2C(N=3)N(CC)C(=O)N2CC)c2ccccc21 (stereo unspecified) | 21.3%
COC(=O)c1c2c(c(C)[n+]([O-])c1C)C(=O)C(NCc1cccc(OC)c1)=CC2=O | -52.2% (active)
Cc1ccccc1-c1cc(Cc2ccccc2O)c(=O)[nH]n1 | 84.1%
COc1cccc(Nc2ccnc3[nH]c4ccc([N+](=O)[O-])cc4c23)c1 | 35.4%
